# Source: PubChem BioAssay AID1159580 (chemical genetic matrix, 2015)
# About 2,000 (36%) of roughly 5,500 compounds were called active. Another 18% or so got no clear call; they are omitted. The list shows a part of the results. Unmarked numbers belong to inactive results. Rule as the data show it: active = normalized growth mostly below about 0.91 (no sharp cut-off); inconclusive = no clear call, values can overlap the other calls; inactive = mostly above about 0.92.
# Experiment: chemical genetic growth profiling, strain panel (AID 1159580);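 also: tested at 20 µM; growth read once vehicle control cultures reached saturation at 30 °C; 1 = growth at the plate median or of vehicle wells; lower values mean less growth of the strain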
# Settings: growth OD
smiles,measurement,setting,value
CCOP(=S)(OCC)SCn1c(=O)oc2cc(Cl)ccc21,normalized growth,"S. cerevisiae deletion strains, locus YJR043C, strain POL32, hits give low values",1.01
same,normalized growth,"S. cerevisiae deletion strains, locus YJR075W, strain HOC1, hits give low values",0.995
same,normalized growth,"S. cerevisiae deletion strains, locus YKL009W, strain mrt4, hits give low values",0.98
same,normalized growth,"S. cerevisiae deletion strains, locus YKL068W, hits give low values",1
same,normalized growth,"S. cerevisiae deletion strains, locus YKL085W, strain MDH1 (second series), hits give low values",0.989
same,normalized growth,"S. cerevisiae deletion strains, locus YKL085W, strain MDH1, hits give low values",0.989
same,normalized growth,"S. cerevisiae deletion strains, locus YKL160W, strain elf1, hits give low values",0.968
same,normalized growth,"S. cerevisiae deletion strains, locus YKL190W, strain CNB1, hits give low values",1.01
same,normalized growth,"S. cerevisiae deletion strains, locus YKR001C, strain vps1, hits give low values",0.982
same,normalized growth,"S. cerevisiae deletion strains, locus YKR026C, strain gcn3, hits give low values",0.947
same,normalized growth,"S. cerevisiae deletion strains, locus YKR091W, strain srl3, hits give low values",0.963
same,normalized growth,"S. cerevisiae deletion strains, locus YLL001W, strain dnm1, hits give low values",0.967
same,normalized growth,"S. cerevisiae deletion strains, locus YLL026W, hits give low values",0.954
same,normalized growth,"S. cerevisiae deletion strains, locus YLL041C, strain sdh2, hits give low values",0.954
same,normalized growth,"S. cerevisiae deletion strains, locus YLR027C, strain aat2, hits give low values",0.954
same,normalized growth,"S. cerevisiae deletion strains, locus YLR039C, strain RIC1, hits give low values",0.97
same,normalized growth,"S. cerevisiae deletion strains, locus YLR058C, strain SHM2, hits give low values",1
same,normalized growth,"S. cerevisiae deletion strains, locus YLR102C, strain apc9, hits give low values",0.995
same,normalized growth,"S. cerevisiae deletion strains, locus YLR221C, strain rsa3, hits give low values",0.964
same,normalized growth,"S. cerevisiae deletion strains, locus YLR258W, strain gsy2, hits give low values",0.93
same,normalized growth,"S. cerevisiae deletion strains, locus YLR262C, strain YPT6 (second series), hits give low values",0.8 (active)
same,normalized growth,"S. cerevisiae deletion strains, locus YLR262C, strain YPT6, hits give low values",0.969
same,normalized growth,"S. cerevisiae deletion strains, locus YLR268W, strain sec22, hits give low values",0.987
same,normalized growth,"S. cerevisiae deletion strains, locus YLR320W, strain mms22, hits give low values",0.942
same,normalized growth,"S. cerevisiae deletion strains, locus YLR330W, strain CHS5, hits give low values",0.985
same,normalized growth,"S. cerevisiae deletion strains, locus YLR342W, strain FKS1 (second series), hits give low values",1.05
same,normalized growth,"S. cerevisiae deletion strains, locus YLR342W, strain FKS1, hits give low values",0.93
same,normalized growth,"S. cerevisiae deletion strains, locus YLR357W, strain rsc2, hits give low values",0.949
same,normalized growth,"S. cerevisiae deletion strains, locus YLR370C, strain arc18, hits give low values",0.962
same,normalized growth,"S. cerevisiae deletion strains, locus YLR371W, strain rom2, hits give low values",1
same,normalized growth,"S. cerevisiae deletion strains, locus YLR384C, strain iki3, hits give low values",0.971
same,normalized growth,"S. cerevisiae deletion strains, locus YLR418C, strain cdc73, hits give low values",0.97
same,normalized growth,"S. cerevisiae deletion strains, locus YML016C, strain PPZ1, hits give low values",0.996
same,normalized growth,"S. cerevisiae deletion strains, locus YML032C, strain rad52, hits give low values",0.998
same,normalized growth,"S. cerevisiae deletion strains, locus YML120C, strain ndi1, hits give low values",0.965
same,normalized growth,"S. cerevisiae deletion strains, locus YML124C, strain tub3, hits give low values",0.991
same,normalized growth,"S. cerevisiae deletion strains, locus YMR058W, strain fet3, hits give low values",0.966
same,normalized growth,"S. cerevisiae deletion strains, locus YMR078C, strain ctf18, hits give low values",0.989
same,normalized growth,"S. cerevisiae deletion strains, locus YMR125W, strain sto1, hits give low values",0.961
same,normalized growth,"S. cerevisiae deletion strains, locus YMR129W, hits give low values",0.949
same,normalized growth,"S. cerevisiae deletion strains, locus YMR205C, strain PFK2, hits give low values",0.895
same,normalized growth,"S. cerevisiae deletion strains, locus YMR223W, strain ubp8, hits give low values",0.998
same,normalized growth,"S. cerevisiae deletion strains, locus YMR231W, strain pep5, hits give low values",0.973
same,normalized growth,"S. cerevisiae deletion strains, locus YMR263W, strain SAP30, hits give low values",1
same,normalized growth,"S. cerevisiae deletion strains, locus YMR307W, strain GAS1, hits give low values",1.03
same,normalized growth,"S. cerevisiae deletion strains, locus YNL067W, strain RPL9B, hits give low values",0.993
same,normalized growth,"S. cerevisiae deletion strains, locus YNL071W, strain lat1, hits give low values",0.91 (active)
same,normalized growth,"S. cerevisiae deletion strains, locus YNL128W, strain TEP1, hits give low values",0.989
same,normalized growth,"S. cerevisiae deletion strains, locus YNL153C, strain GIM3, hits give low values",0.994
same,normalized growth,"S. cerevisiae deletion strains, locus YNL209W, strain ssb2, hits give low values",0.983
same,normalized growth,"S. cerevisiae deletion strains, locus YNL233W, strain BNI4, hits give low values",0.995
same,normalized growth,"S. cerevisiae deletion strains, locus YNL248C, strain rpa49, hits give low values",0.966
same,normalized growth,"S. cerevisiae deletion strains, locus YNL250W, strain rad50, hits give low values",0.993
same,normalized growth,"S. cerevisiae deletion strains, locus YNL271C, strain bni1, hits give low values",0.992
same,normalized growth,"S. cerevisiae deletion strains, locus YNL298W, strain CLA4, hits give low values",0.997
same,normalized growth,"S. cerevisiae deletion strains, locus YNL307C, strain MCK1, hits give low values",0.991
same,normalized growth,"S. cerevisiae deletion strains, locus YNL322C, strain KRE1 (second series), hits give low values",0.958
same,normalized growth,"S. cerevisiae deletion strains, locus YNL322C, strain KRE1, hits give low values",1
same,normalized growth,"S. cerevisiae deletion strains, locus YNR049C, strain mso1, hits give low values",0.961
same,normalized growth,"S. cerevisiae deletion strains, locus YNR052C, strain pop2, hits give low values",0.992
same,normalized growth,"S. cerevisiae deletion strains, locus YOL006C, strain TOP1, hits give low values",0.981
same,normalized growth,"S. cerevisiae deletion strains, locus YOL012C, strain htz1",1.68
same,normalized growth,"S. cerevisiae deletion strains, locus YOL147C, strain pex11, hits give low values",0.996
same,normalized growth,"S. cerevisiae deletion strains, locus YOR001W, strain rrp6, hits give low values",0.969
same,normalized growth,"S. cerevisiae deletion strains, locus YOR061W, strain CKA2, hits give low values",0.985
same,normalized growth,"S. cerevisiae deletion strains, locus YOR069W, strain VPS5, hits give low values",1
same,normalized growth,"S. cerevisiae deletion strains, locus YOR070C, strain gyp1, hits give low values",0.961
same,normalized growth,"S. cerevisiae deletion strains, locus YOR080W, strain dia2, hits give low values",0.961
same,normalized growth,"S. cerevisiae deletion strains, locus YOR083W, strain WHI5, hits give low values",0.961
same,normalized growth,"S. cerevisiae deletion strains, locus YOR106W, strain vam3, hits give low values",0.963
same,normalized growth,"S. cerevisiae deletion strains, locus YOR136W, strain idh2, hits give low values",0.999
same,normalized growth,"S. cerevisiae deletion strains, locus YOR144C, strain elg1, hits give low values",0.982
same,normalized growth,"S. cerevisiae deletion strains, locus YOR184W, strain ser1, hits give low values",0.978
same,normalized growth,"S. cerevisiae deletion strains, locus YOR265W, strain rbl2, hits give low values",0.952
same,normalized growth,"S. cerevisiae deletion strains, locus YOR270C, strain vph1, hits give low values",0.963
same,normalized growth,"S. cerevisiae deletion strains, locus YOR290C, strain snf2, hits give low values",0.963
same,normalized growth,"S. cerevisiae deletion strains, locus YOR316C, strain cot1, hits give low values",0.991
same,normalized growth,"S. cerevisiae deletion strains, locus YPL051W, strain arl3, hits give low values",0.953
same,normalized growth,"S. cerevisiae deletion strains, locus YPL055C, strain LGE1, hits give low values",0.981
same,normalized growth,"S. cerevisiae deletion strains, locus YPL078C, strain atp4, hits give low values",0.962
same,normalized growth,"S. cerevisiae deletion strains, locus YPL106C, strain sse1, hits give low values",0.994
same,normalized growth,"S. cerevisiae deletion strains, locus YPL240C, strain hsp82, hits give low values",0.948
same,normalized growth,"S. cerevisiae deletion strains, locus YPL241C, strain CIN2, hits give low values",0.994
same,normalized growth,"S. cerevisiae deletion strains, locus YPR119W, strain clb2, hits give low values",0.99
same,normalized growth,"S. cerevisiae deletion strains, locus YPR141C, strain kar3, hits give low values",0.993
same,normalized growth,"S. cerevisiae deletion strains, locus YPR163C, strain tif3, hits give low values",0.993
same,normalized growth,"S. cerevisiae deletion strains, locus YPR167C, strain met16, hits give low values",0.984
same,normalized growth,"S. cerevisiae deletion strains, strain wtn01, hits give low values",0.99
same,normalized growth,"S. cerevisiae strains, strain wild type, hits give low values",0.993
